Data as given in the supplement of paper PMC3545927.
Some of the results follow. No count for the full screen is at hand.

Biological target: furin, P09958
Assay: furin cleavage Z-score vs untreated control; higher = more cleavage, active = 3.5 or more, inactive = 1 or less, 8 variable residues between constant flanks
Method in brief: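 Purified furin cleaved 8-mer peptides that were fused to a cDNA oligonucleotide and held on magnetic beads by their N-terminus. Each 0.01 ml reaction used a 1:10 enzyme:substrate ratio in 50 mM HEPES pH 7.5 with CaCl2 and NaCl and ran 7.5, 15 or 30 min. Released DNA was adapter-tagged by PCR and sequenced, and read counts gave abundance. The cleavage Z-score came from log counts against furin-free reactions, lowess-adjusted and scaled by median absolute deviation.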

Sequence of furin, P09958 (P09958 whole entry): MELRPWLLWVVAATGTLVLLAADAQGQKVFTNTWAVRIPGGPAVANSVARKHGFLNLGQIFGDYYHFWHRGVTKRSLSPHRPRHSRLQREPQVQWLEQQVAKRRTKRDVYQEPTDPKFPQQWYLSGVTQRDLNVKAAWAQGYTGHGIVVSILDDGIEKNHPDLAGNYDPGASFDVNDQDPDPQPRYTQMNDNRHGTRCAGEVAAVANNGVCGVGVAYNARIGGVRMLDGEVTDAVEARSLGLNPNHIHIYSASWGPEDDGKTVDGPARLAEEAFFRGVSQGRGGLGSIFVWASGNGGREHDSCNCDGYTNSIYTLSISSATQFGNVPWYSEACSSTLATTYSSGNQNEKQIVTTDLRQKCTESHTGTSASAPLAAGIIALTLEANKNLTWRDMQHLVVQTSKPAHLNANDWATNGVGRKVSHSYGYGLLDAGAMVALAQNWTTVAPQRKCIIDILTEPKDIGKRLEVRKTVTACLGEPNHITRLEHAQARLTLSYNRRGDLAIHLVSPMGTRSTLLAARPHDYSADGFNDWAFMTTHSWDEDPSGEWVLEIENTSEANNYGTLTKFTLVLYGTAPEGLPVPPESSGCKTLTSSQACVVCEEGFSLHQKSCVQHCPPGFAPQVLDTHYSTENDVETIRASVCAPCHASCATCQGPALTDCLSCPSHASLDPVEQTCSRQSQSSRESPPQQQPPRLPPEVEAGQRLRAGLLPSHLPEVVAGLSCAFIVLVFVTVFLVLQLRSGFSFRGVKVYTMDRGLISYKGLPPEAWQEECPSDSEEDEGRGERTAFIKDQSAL

Sequence | furin cleavage Z-score (7.5 min) | furin cleavage Z-score (15 min) | furin cleavage Z-score (30 min)
CAMEECLQHLAGNASASA [HC24] | 0.426 (inactive) | 0.849 (inactive) | 1.01
CAMEECIQHLAGNASASA [HC25] | 2.89 | 0.509 (inactive) | 1.63
CASSASQLSAAGNASASA [HC1261] | 0.811 (inactive) | -0.271 (inactive) | -1.07 (inactive)
CARKKRPGGGAGNASASA [FS-2344] | 0.0138 (inactive) | 0.394 (inactive) | -0.0781 (inactive)
CAMKKRDLSAAGNASASA [FS-2872] | 4.25 (active) | 5.63 (active) | 4.84 (active)
CARTYRWLSAAGNASASA [FS-2192] | -0.657 (inactive) | 1.48 | 0.201 (inactive)
CARKKRSTSAAGNASASA [FU2] | 12.7 (active) | 14.1 (active) | 8.12 (active)
CARKKRIVTGAGNASASA [FS-2342] | 4.57 (active) | 4.97 (active) | 5.79 (active)
CARKKRTTSAAGNASASA [FS-2345] | 8.37 (active) | 8.69 (active) | 6.28 (active)
CARKGKSSSAAGNASASA [FS-1725] | -1.17 (inactive) | -1.17 (inactive) | -0.784 (inactive)
CASGKPAIIPAGNASASA [HC1005] | -1.38 (inactive) | -0.473 (inactive) | 0.121 (inactive)
CATTPCSCSWAGNASASA [HC1900] | -1.59 (inactive) | -2.52 (inactive) | -0.421 (inactive)
CARGDRFSEDAGNASASA [FS-2931] | -1.45 (inactive) | -0.738 (inactive) | -1.76 (inactive)
CARIIRSSEDAGNASASA [FS-2950] | 3.85 (active) | 3.61 (active) | 5.54 (active)
CARHTRSAEDAGNASASA [FS-2681] | 11.3 (active) | 11.4 (active) | 9.18 (active)
CARHTPVNSWAGNASASA [HC1571] | 1.44 | 0.608 (inactive) | 0.598 (inactive)
CARHTRSIFWAGNASASA [FS-2147] | 4.67 (active) | 4.45 (active) | 7.05 (active)
CARSIRDAEDAGNASASA [FS-2805] | 0.647 (inactive) | 0.756 (inactive) | 1.52
CARHTRSYDYAGNASASA [FS-1897] | 1.79 | 2.03 | 4.9 (active)
CATTPCSGFWAGNASASA [HC1907] | -1.56 (inactive) | -0.535 (inactive) | -0.967 (inactive)
CAGHTVSGFVAGNASASA [HC357] | 1.57 | -0.476 (inactive) | -0.897 (inactive)
CARGRRKDDYAGNASASA [FS-2417] | 0.188 (inactive) | -0.41 (inactive) | 0.301 (inactive)
CARNTRSDEDAGNASASA [FS-3014] | -1.02 (inactive) | -0.114 (inactive) | -1.53 (inactive)

Sequence | furin cleavage Z-score (7.5 min) | furin cleavage Z-score (15 min) | furin cleavage Z-score (30 min)
CATRPCSGSWAGNASASA [HC1853] | -0.899 (inactive) | -0.615 (inactive) | -0.153 (inactive)
CADAHFLSQTAGNASASA [HC945] | 0.613 (inactive) | 1.42 | 0.711 (inactive)
CATTNCSGSWAGNASASA [HC1881] | -0.528 (inactive) | -0.292 (inactive) | 0.376 (inactive)
CAEEVVCCSMAGNASASA [HC2132] | 0.374 (inactive) | 0.297 (inactive) | -0.621 (inactive)
CAYHSVSHARAGNASASA [HC1651] | -1.35 (inactive) | -2.06 (inactive) | 0.0597 (inactive)
CAMEECSQHEAGNASASA [HC1772] | 1.5 | -1.3 (inactive) | 0.318 (inactive)
CAAGAHWGVLAGNASASA [HC335] | -0.197 (inactive) | -0.687 (inactive) | 0.539 (inactive)
CADMEVVTSTAGNASASA [HC2286] | 0.448 (inactive) | -0.986 (inactive) | 0.706 (inactive)
CATTPCSGSEAGNASASA [HC1932] | -1.03 (inactive) | -0.656 (inactive) | -0.208 (inactive)
CACNHRNRRRAGNASASA [FS-1624] | 5.53 (active) | 5.63 (active) | 6.25 (active)
CAPAHRHRRRAGNASASA [FS-1040] | 8.92 (active) | 11.7 (active) | 8.95 (active)
CAVRKRLRRRAGNASASA [FS-106] | 5.39 (active) | 6.32 (active) | 5.13 (active)
CAFGRRLRRRAGNASASA [FS-1124] | 3.43 | 6.37 (active) | 4.4 (active)
CAKKSRLRRRAGNASASA [FS-1131] | 0.949 (inactive) | 0.557 (inactive) | 0.0179 (inactive)
CASTPCSAHCAGNASASA [HC2580] | 0.205 (inactive) | 1.68 | 0.424 (inactive)
CAIEECSQHLAGNASASA [HC1664] | 0.463 (inactive) | 0.93 (inactive) | 0.504 (inactive)
CAEVVTSWWVAGNASASA [HC2208] | -0.678 (inactive) | 0.21 (inactive) | -0.507 (inactive)
CALCGRYKRWAGNASASA [FS-49] | 9.62 (active) | 12 (active) | 10.7 (active)
CAQHYRKKRWAGNASASA [FS-370] | 7.9 (active) | 8.78 (active) | 9.04 (active)
CALIDRFKRWAGNASASA [FS-270] | 8.5 (active) | 9.49 (active) | 10.6 (active)
CALINTNGSWAGNASASA [HC367] | 1.08 | -2.18 (inactive) | 0.0661 (inactive)
CAKIARHYRWAGNASASA [FS-1634] | 0.349 (inactive) | 0.374 (inactive) | 2.69
